Screens (PubChem BioAssay)
Pf growth 48h: Primary qHTS for delayed death inhibitors of the malarial parasite plastid, 48 hour incubation. AID 504832, 2011. 310,000 tested, 5.9% active. Potency, µM (top dose mostly 28.7 µM), inactives show top-dose activity change, negative = inhibition, most hits filed as inhibitors. P. falciparum luciferase growth in erythrocytes, 48 h; also: potency is read from the fitted curve at half-maximal effect
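Luciferase-expressing parasites in RBCs, 2% Hct / 0.1% parasitemia final; RPMI 1640 + 0.5% Albumax; 37 C, 5% CO2, one generation; luminescence read-out, lower signal = inhibition.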
HCMV antiviral: qHTS Assay for inhibitors of the human cytomegalovirus (HCMV); HFF cells, HCMV-luciferase reporter, 72 h; active compounds read low; activity change, negative = inhibition, % at 57.5 µM; 410,000 tested, 4.5% active; in the data active = activity change below about -60%; inconclusive = no clear call, values can overlap the other calls; inactive = above about -39%
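Two-dose cell screen: HFF monolayers treated with compounds and infected with luciferase-expressing HCMV at 1 PFU/cell, 72 h at 37C, then lysed for luciferase measurement.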
Sm TGR block: qHTS Assay for the Inhibitors of Schistosoma Mansoni Peroxiredoxins; Schistosoma mansoni thioredoxin glutathione reductase (TGR), Q962Y6; purified TGR, DTNB reduction, TNB absorbance 405 nm; Potency, µM (top dose mostly 114 µM), for the others: top-dose activity change, negative = inhibition, actives largely listed as inhibitors; 360,000 tested, 3% active; AID 485364, 2010; also: potency is read from the fitted curve at half-maximal effect; nearly all actives have a fitted effect of over 60% in size
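Kinetic colorimetric format: TGR-catalysed, NADPH-driven DTNB reduction monitored via TNB absorbance. Enzyme dispensed at 20 nM; compound exposure 15 min at room temperature before reaction start.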
Giardia FBPA inh: qHTS Assay for Inhibitors of Fructose-1,6-bisphosphate Aldolase from Giardia Lamblia; purified Giardia FBPA; Potency, µM (highest dose often 59.6 µM), for inactives: top-dose activity, negative = inhibition, usual class: inhibitors; 290,000 tested, 0.71% active; AID 2451, 2010; also: potency is read from the fitted curve at half-maximal effect; nearly all actives have a fitted effect of over 55% in size
Target sequence (A8B2U2 whole entry, looked up): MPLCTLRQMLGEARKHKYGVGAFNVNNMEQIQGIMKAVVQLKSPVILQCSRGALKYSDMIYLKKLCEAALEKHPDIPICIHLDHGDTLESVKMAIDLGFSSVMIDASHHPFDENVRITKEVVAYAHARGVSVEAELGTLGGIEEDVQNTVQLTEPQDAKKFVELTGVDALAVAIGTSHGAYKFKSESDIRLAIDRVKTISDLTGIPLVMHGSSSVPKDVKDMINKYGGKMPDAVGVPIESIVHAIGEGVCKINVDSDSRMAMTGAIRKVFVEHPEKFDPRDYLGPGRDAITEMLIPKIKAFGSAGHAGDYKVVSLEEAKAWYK
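40 nM FBPA preincubated 10 min at RT with compound (up to 57.5 uM final), then substrate plus GAPDH/TPI/NAD/arsenate coupling and diaphorase/resazurin added. Fluorescence read after 20 min at RT, 525/598 nm.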
Pf growth 96h: Primary qHTS for delayed death inhibitors of the malarial parasite plastid, 96 hour incubation | AID 504834, 2011 | P. falciparum luciferase reporter growth, 96 h | 320,000 tested, 6.9% active | Potency, µM (highest dose often 28.7 µM), inactives show at the highest dose activity change, negative = inhibition, usual class: inhibitors; also: potency is read from the fitted curve at half-maximal effect
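Two-generation exposure (96 h) targets delayed-death phenotype. Reporter parasites carrying integrated firefly luciferase, in red cells at 2% hematocrit and 0.05% parasitemia final, kept at 37 C, 5% CO2; luminescence loss indicates inhibition.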
Starred values were filed as active, the others as inactive; ? = inconclusive; . = no result shown; [ ] = another dose, or the depositor's remark. Shown are actives, neighbours in structure and some others; about 14% of the full set was active somewhere. Unless noted, calls follow the shape of the dose curve; as a rule, active = well fitted curve in the direction sought with a large enough effect; inconclusive = small, poorly fitted or top-dose-only effect, or another doubt; inactive = no such curve, though single readings can be large; an effect the other way counts as inactive or inconclusive. % is scaled to controls: 0 for no effect and ±100 for the full control effect.

SMILES | Pf growth 48h | HCMV antiviral | Sm TGR block | Giardia FBPA inh | Pf growth 96h
CCn1ncc(CN2CCC(C(=O)Nc3cccc(-c4cccc(F)c4)c3)CC2)c1C | ? | ? | -14% | . | 78%
CC(=O)CC(=O)NC1C2CC3CC(C2)CC1C3 (centres undefined) | ? | 72 | ? | 14% | -29%
Cc1ccc(NC(=O)C2(c3ccccc3)CC2(Cl)Cl)cc1C (centres undefined) | ? | 109 | 34% | -2% | ?
C#CCNC(=O)C1=C[C@@H](C2CC2)C[C@@H](OCCCCO)O1 | 32% | -5 | ? | -9% | 28%
S=c1nc(-c2ccccc2)n(Cc2cccnc2)c2c1CCCC2 | -8% | . | ? | 2% | -42%
CC(C)(C)c1ccc(O)c(N)c1 | ? | . | -13% | 0% | 13µM*
Cc1oc2ccc(O)c(CN3CCCC3)c2c1C(=O)Nc1ccccc1 | . | -33 | -7% | . | .
Cc1ccc(C2CC(=O)C(C=NCCN3CCN(C(=O)Cc4ccccc4)CC3)=C(O)C2)cc1 (centres undefined) | 19% | 10 | 22µM* | 2% | -3%
O=C(Nc1ccc(OC(F)(F)F)cc1)C1CCN(S(=O)(=O)c2cccs2)CC1 | . | -88* | 2% | . | .
Brc1ccc(Cn2c(-c3cncs3)nc3ccccc32)cc1 | ? | 50 | -4% | 6% | -95%
CCCCCCCCN1C(=O)N(Cc2ccc(OC)cc2)S(=O)(=O)c2ccc(F)cc21 | . | -12 | . | . | .
CCN(CC)CCN1C(=O)C(=O)/C(=C(/O)c2ccc(OC)cc2)C1c1ccco1 (centres undefined) | -6% | 4 | 40µM* | -7% | 0.93µM*
O=C(O)c1cc(=O)[nH]c2ccccc12 | . | -15 | . | . | .
O=C1CC(c2ccc3c(c2)OCO3)c2cc(O)ccc2O1 (centres undefined) | . | . | . | -9%[89.2 µM] | .
Cc1cccc(N2CCN(S(=O)(=O)c3cc(C(=O)Nc4ccc(Oc5ccccc5)cc4)ccc3F)CC2)c1C | . | ? | 0% | . | .
Cc1cc(C)c(C(=O)N2CCC(N3CCC(C(=O)NC(C)C)CC3)CC2)o1 | ? | 33 | 1% | -7% | 12µM*
CCN(Cc1ccncc1)C(=O)c1cc(COc2c(F)cccc2F)on1 | 5% | -38 | -4% | 6% | 10µM*
CC(=O)/C(C#N)=C1\NC(=O)C(Cc2ccccc2)S1 (centres undefined) | 0% | -99* | 2% | 8% | .
COc1ccc(OC)c(CNn2c(-c3ccccc3F)nc3ccccc3c2=O)c1 | ? | ? | 1% | 17% | -9%
Cc1cc(S(=O)(=O)c2ccc(Cl)cc2)nc(S(=O)(=O)c2ccc(Cl)cc2)c1C#N | . | -98* | . | . | .
CC(C)C[C@H]1COc2cc(N3CCC[C@H]3CO)ccc2S(=O)(=O)N1 | . | -2 | . | . | .
Cc1cccc(Nc2nc(NCc3ccco3)c3ccccc3n2)c1 | 0.66µM* | -95* | -5% | ? | ?
CCCCSc1nc(O)c(C2OC(=O)c3c2ccc(OC)c3OC)c(=O)n1C (centres undefined) | 0% | 22 | -17% | 13% | -1%[5.75 µM]
CC(=O)c1ccc(NC(=O)c2ccccc2-c2ccccc2C(=O)O)cc1 | 0% | 57 | 4% | 5% | 4.7µM*
Cc1nnc(NC(=O)CC23CC4CC(CC(C4)C2)C3)s1 | 9% | 28 | 2% | 2% | 7%
SMILES | Pf growth 48h | HCMV antiviral | Sm TGR block | Giardia FBPA inh | Pf growth 96h
Cc1cccc(NC(=O)COc2coc(CN3CCN(c4ccccc4)CC3)cc2=O)c1C | 9.3µM* | -61* | 0% | . | ?
Cc1ccc(C)c(S(=O)(=O)NCc2ccc(C(=O)N3CCCCCC3)cc2)c1 | ? | ? | -10% | 0% | 7.4µM*
O=C1CCN(Cc2ccccc2)S(=O)(=O)c2ccccc21 | ? | -37 | 20µM* | -13% | ?
COc1ccccc1NC(=O)c1cc2cc(Br)ccc2cc1O | 2.9µM* | -29 | 7% | ? | ?
COc1cc(CCCN2C(=O)C(=O)NC[C@@H]2C(C)O)cc(OC)c1OC (some centres undefined) | 47% | -16 | 4% | 4% | -10%
COc1cc2c(cc1OC)CN(C(=O)c1ccc(S(=O)(=O)N3CCCC3)cc1)CC2 | -14% | 7 | -1% | -3% | -20%
Cc1ccc(-n2ncc3c2CC(C)(C)CC3NC(=O)c2c(C)noc2C)cc1 (centres undefined) | -18% | -19 | -14% | . | ?
COc1ccc(C(=O)n2nc(-c3ccco3)nc2NCc2cccs2)cc1OC | . | 44 | 20µM* | . | .
O=C(CN1CCN(c2ccccn2)CC1)N(c1ccccc1)c1ccc2ccccc2c1 | 12µM* | ? | 5% | -3% | 5.2µM*
COC(=O)C1=C(c2cccc(OCc3ccccc3)c2)C[C@@H]2CC[C@H]1N2C(=O)NCc1ccccc1 | 13µM* | -30 | 0% | . | ?
Cc1cc(OC(C)C(=O)NCCCN2CCOCC2)ccc1Cl (centres undefined) | -2% | -14 | 0% | 1% | -10%
CSc1nc(=NC(C)=O)ss1 | 10% | 3 | ? | ? | 5.2µM*
C[C@H]1CN([C@@H](C)CO)C(=O)CCCn2nncc2CO[C@H]1CN(C)C(=O)C1CCCCC1 | . | -5 | . | . | .
O=C(NCc1nc2ccccc2[nH]1)C1=C[C@@H](C2CCCCC2)C[C@@H](OCc2ccc(CO)cc2)O1 | ? | ? | -12% | -1% | ?
COc1ccccc1CNC(=O)c1oc2ccc(S(=O)(=O)N3CCOCC3)cc2c1C | ? | -16 | -6% | 3% | 1%
CCOC(=O)C1CCN(S(=O)(=O)c2ccc3c(c2)NC(=O)C(C)S3)CC1 (centres undefined) | ? | -25 | 1% | 12% | 67%
COc1ccccc1CNC(=S)Nc1ccc2nc(N3CCN(C)CC3)cc(C)c2c1 | 6.6µM* | 0 | -27% | -4% | 320%
Cc1cc(C(=O)Nn2c(-c3ccc(Br)cc3)nc3ccccc3c2=O)ccc1[N+](=O)[O-] | -6% | -75* | -8% | 8% | 8%
COc1ccccc1CNc1nc(-c2ccco2)nn1C(=O)c1ccccc1[N+](=O)[O-] | . | 50 | 89µM* | . | .
Cc1cccc(COc2coc(CN3CCN(C(=O)c4ccco4)CC3)cc2=O)c1 | ? | -6 | -26% | . | 12µM*
